We go through 36 molecules from PubChem BioAssay.

In the assay the target is Torsin-1A (Homo sapiens) (UniProt O14656). Put plainly: TOR1A wild-type binding on microarray – cell lysate, small-molecule microarray, lysate, 635/667 nm, primary screen (AID 1149). The following applies: COS7 hTOR1A-WT lysate, 635 nm fluorescence, higher = more signal.
Sequence of Torsin-1A (Homo sapiens) (O14656 whole entry, looked up): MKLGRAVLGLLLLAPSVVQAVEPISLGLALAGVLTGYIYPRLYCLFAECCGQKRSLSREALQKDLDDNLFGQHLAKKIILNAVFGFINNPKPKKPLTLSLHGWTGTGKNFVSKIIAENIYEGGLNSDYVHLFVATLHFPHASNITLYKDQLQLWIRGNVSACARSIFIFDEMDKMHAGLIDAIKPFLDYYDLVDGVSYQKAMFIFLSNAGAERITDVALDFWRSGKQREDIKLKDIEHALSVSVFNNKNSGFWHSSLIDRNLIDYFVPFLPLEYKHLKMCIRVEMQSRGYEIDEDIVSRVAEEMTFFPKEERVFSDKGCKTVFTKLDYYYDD
On to `C=C(C)C1C(=C)CN([C@H](CO)c2ccccc2)C1=O` (stereo partly specified), for which the composite z-score is -1.46.
`COc1ccc(C(O)C2C=CC3C(=O)N(c4ccccc4)C(=O)C3N2Nc2ccccc2F)cc1OCc1ccccc1` (stereo unspecified) yielded a composite z-score of 0.281.
With `COCCCNC(=O)[C@@]1(Cc2ccccc2)N=C(c2ccc(OCCCO)cc2)O[C@H]1c1ccccc1` the figure was 0.268.
As for `CC(C)C(CO)N1C(=O)[C@@H]2[C@H]3C(=O)OCC=C[C@H]3OC23C=CCN(C(C)C)C(=O)[C@@H]13` (stereo partly specified), the composite z-score was -0.543.
Molecule `[N-]=[N+]=Nc1ccccc1[C@H]1OC(c2ccc(OCCCO)cc2)=N[C@@]1(Cc1ccccc1)C(=O)O` displayed a composite z-score of 0.395.
Turning to `Cc1ccc(S[C@]2(C(=O)NC(C)C)CC(=O)N(Cc3ccccc3Cl)[C@@H]2c2ccc(CO)cc2I)cc1`, the composite z-score is -1.85.
`CN(C)CCCCCCNC(=O)[C@@H]1C[C@@H]2C(=O)N[C@@H](CCCCN)C(=O)N2[C@@H]1c1cccc(OCCO)c1` yielded a composite z-score of 3.29.
With `CC(C)(C)OC(=O)CC[C@]12N=C(c3ccc(OCCCO)cc3)O[C@H]1c1ccccc1N(CCS(=O)(=O)c1ccccc1)C2=O` the figure was 0.698; with `COCCn1c(C(=O)N2CCCC2)cc2c1C[C@H]1CN(C(=O)c3ccccc3)[C@@](Cc3ccc(F)cc3)(C(=O)OC)[C@@H]21`, 1.42; with `CC1CC/C=C\[C@H]2OC34C=CCN(C(C)(C)C)C(=O)[C@H]3N(CCCCCCO)C(=O)[C@@H]4C2C(=O)O1` (stereo partly specified), -0.67.
Turning to `COCCOC(=O)N1C(=O)[C@@]2(c3cc(C#Cc4ccc(OC)cc4)ccc31)[C@H](C(N)=O)[C@H]1C(=O)O[C@H](c3ccccc3)[C@H](c3ccccc3)N1[C@@H]2c1ccccc1OCCO`, the composite z-score is 0.666.
For the molecule `O=C1OCCC/C=C\[C@H]2OC34C=CCN(c5ccc6ccccc6c5)C(=O)[C@H]3N(CCCCCCO)C(=O)[C@@H]4C12` (stereo partly specified), the composite z-score was -1.12.
With `COc1ccc([C@H]2C[C@H]3C(Br)=C[C@@H]2C(=O)[C@]32CO2)cc1` the figure was -0.0733.
Turning to `COCCOC(=O)N1C(=O)[C@@]2(c3cc(C#CCCO)ccc31)[C@H](c1ccc(OCCO)cc1)N1[C@H](c3ccccc3)[C@H](c3ccccc3)OC(=O)[C@H]1[C@@H]2C(=O)N1CCN(c2ncccn2)CC1`, the composite z-score worked out at 0.546.
`Cc1ccc(C(C)CC(O)C2C=CC3C(=O)N(C)C(=O)C3N2NC(=O)OC(C)(C)C)o1` (stereo unspecified) came in with a composite z-score of 0.204.
As to `C=CC[C@@]1(C(=O)N(C)C)N=C(c2ccc(OCCCO)cc2)O[C@@H]1c1ccccc1N=[N+]=[N-]`, the composite z-score was found to be 0.722.
The result for `COCCOC(=O)N1C(=O)[C@@]2(c3cc(C#CCCO)ccc31)[C@H](C(=O)Nc1nc3ccccc3s1)[C@H]1C(=O)O[C@H](c3ccccc3)[C@H](c3ccccc3)N1[C@@H]2c1ccc(OCCO)cc1` reads 0.367; that for `O=C(c1ccccc1)N1Cc2ccccc2[C@@H]2OC(c3ccc(OCCCO)cc3)=N[C@]2(Cc2ccccc2)C1=O`, 0.236.
Turning to `NCCCCCNC(=O)[C@@H]1C[C@@H]2C(=O)N[C@@H](Cc3ccccc3)C(=O)N2[C@@H]1c1cccc(OCCO)c1`, the composite z-score is 0.89.
In turn, `COc1ccc([C@H]2OC[C@@H]3CC4(CC=CC4)C(=O)N32)cc1` came in with a composite z-score of -0.477.
For the molecule `CN1C(=O)C2C=CC(C(O)Cc3ccccc3)N(Nc3ccccc3)C2C1=O` (stereo unspecified), the composite z-score is 0.279.
Molecule `[N-]=[N+]=NCc1ccccc1[C@@H]1OC(c2ccc(OCCCO)cc2)=N[C@]1(Cc1ccccc1N=[N+]=[N-])C(=O)N1CCOCC1` displayed a composite z-score of 0.308.
`COc1ccc(CCNC(=O)[C@@]2(Sc3ccc(C)cc3)CC(=O)N(C3CCCCC3)[C@@H]2c2ccc(CO)cc2I)cc1`: the composite z-score is 0.333.
`[N-]=[N+]=NCc1ccccc1[C@@H]1OC(c2ccc(OCCCO)cc2)=N[C@]1(CCS(=O)(=O)c1ccccc1)C(=O)NCc1ccccc1` yielded a composite z-score of 0.248.
Molecule `O=C1OCC=C[C@H]2OC34C=CCN(CCN5CCOCC5)C(=O)[C@H]3N(CCCO)C(=O)[C@@H]4[C@@H]12` (stereo partly specified) came in with a composite z-score of 0.267.
On to `CCc1oc(CC[C@@H](CO)NC(=O)NCCn2cc(C3(O)CCCCC3)nn2)c(C(=O)OC)c1C(=O)OC`, for which the composite z-score worked out at 1.31.
`COC(=O)[C@@]1(Cc2ccc(F)cc2)[C@H]2c3cc(C(=O)N(C)C)n(Cc4nc5ccccc5[nH]4)c3C[C@H]2CN1C(=O)c1ccccc1`: the composite z-score is -0.806.
The molecule `COc1ccc(CCN2C(=O)[C@@]3(c4ccc([N+](=O)[O-])cc4)CC(=O)N(C4CCCCC4)[C@@H]3c3ccc(CO)cc32)cc1` registered a composite z-score of 0.209.
`O=C(O)[C@@]1(CCS(=O)(=O)c2ccccc2)COC(c2ccc(OCCCO)cc2)=N1` showed a composite z-score of -0.792.
The result for `CC(C)C[C@@H]1NC(=O)[C@H]2C[C@@H](C(=O)NCCCCCCN)[C@@H](c3ccc(O)cc3)N2C1=O` reads 1.07.
In turn, `CCCC[C@H]1OB(O)C[C@H]2C1=C(COc1ccccc1)C[C@H]1C(=O)N(C)C(=O)[C@H]12` registered a composite z-score of -0.212.
Turning to `O=C1O[C@H](c2ccccc2)[C@H](c2ccccc2)N2[C@H]1[C@@H](C(=O)N1CCN(c3ncccn3)CC1)[C@]1(C(=O)Nc3ccc(C#CC4=CCCCC4)cc31)[C@H]2c1ccc(O)cc1`, the composite z-score was determined as 0.268.
With `C#CCN(CC=C(C)C)[C@H](CO)c1ccccc1` the figure was 0.247; with `Cc1ccc(S[C@]2(C(=O)NCCN3CCOCC3)CC(=O)N(Cc3ccccc3Cl)[C@@H]2c2ccc(CO)cc2)cc1`, -2.16.
The result for `O=C1NC(=O)C2C1C=CC(C(O)Cc1ccccc1)N2Nc1ccc(Cl)cc1Cl` (stereo unspecified) reads -0.0973; that for `C=CCOC(=O)[C@@H]1[C@H]2C(=O)O[C@H](c3ccccc3)[C@H](c3ccccc3)N2[C@H](c2ccc(OCCOC(=O)[C@@H]3C[C@@H]4C(=O)N5CCC[C@H]5C(=O)N4[C@@H]3c3ccc(O)cc3)cc2)[C@@]12C(=O)Nc1ccc(I)cc12`, 0.711.
